# Results filed as inconclusive are left out. Active and inactive are the calls of the source. The call rests on the fitted dose curve; in most records, active means well fitted inhibition curve with a large enough effect; inconclusive means small, poorly fitted or top-dose-only effect; inactive means flat fitted curve, though single readings scatter.
# System: Zika virus NS2B-NS3 protease
# Test: Primary screen GU AMC qHTS for Zika virus inhibitors (AID 1347154); further: nearly all actives have a fitted effect of over 70% in size;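 on activity change, negative = inhibition: 0% = no-inhibitor control and -100% = no-enzyme control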
# Details: Zika NS2B-NS3 unlinked protease, AMC fluorogenic substrate; series mostly up to 54.1 µM; activity change, negative = inhibition: at the top concentration
# Method in brief: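 Unlinked Zika NS2B hydrophilic domain/NS3 protease domain noncovalent complex (25 nM final) in 10 mM Tris-HCl pH 8.0, 0.01% Tween 20, with AMC peptide substrate. Fluorescence (ex 340, em 450 nm) change over 15 min, room temperature; percent inhibition fitted to 4-parameter Hill equation.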
# Potency means the concentration at half of the fitted maximal effect.
Compound,Potency,"activity change, negative = inhibition"
CCCCCCCCCCCCCCCCC(C(=O)O)C(O)(CC(=O)O)C(=O)O (configuration not stated),4.05 µM (active),–
Nc1ncnc(Nc2ccccc2)n1,–,-3.33% (inactive)
COc1nccnc1NS(=O)(=O)c1ccc(N)cc1,–,3.5% (inactive)
CC(C)(C)NCC(O)COc1cccc2c1CCC(=O)N2 (configuration not stated),–,-0.679% (inactive)
NC(=O)CCCCC1CCSS1 (configuration not stated),–,-0.541% (inactive)
CCCCCCCCCCCCCCCCCCO,–,0.409% (inactive)
CC(C)C[C@@H](N)C(=O)O,–,-2.56% [at 25.8 µM] (inactive)
CNCc1ccccc1,–,2.73% (inactive)
CC(=O)N(CC(O)CN(C(C)=O)c1c(I)c(C(=O)NCC(O)CO)c(I)c(C(=O)NCC(O)CO)c1I)c1c(I)c(C(=O)NCC(O)CO)c(I)c(C(=O)NCC(O)CO)c1I (configuration not stated),–,-5.77% (inactive)
O=C(CCBr)N1CCN(C(=O)CCBr)CC1,–,-0.152% (inactive)
C[C@@H]1CCC[C@H](C)N1,–,-0.379% (inactive)
COC(=O)c1ccc(O)cc1,–,0.569% (inactive)
COc1ccc(C(=O)NCc2ccc(OCCN(C)C)cc2)cc1OC,–,5.58% (inactive)
Cc1cc(OI)c(C(C)C)cc1-c1cc(C(C)C)c(OI)cc1C,–,-11.5% (inactive)
CC[N+](CC)(CC(=O)Nc1c(C)cccc1C)Cc1ccccc1,–,-5.06% (inactive)
NC(N)=NCCN1CCCCCCC1,–,-2.2% [at 0.59 µM] (inactive)
C/C=C1\[C@H]2C=C(C)C[C@]1(N)c1ccc(=O)[nH]c1C2,–,4.65% (inactive)
CCCCCCCCCCOc1cc2c(=O)c(C(=O)OCC)c[nH]c2cc1OCC,–,-1.56% [at 4.99 µM] (inactive)
Nc1ccc(C(=O)Oc2ccccc2)c(O)c1,–,-3.07% (inactive)

Compound,Potency,"activity change, negative = inhibition"
CC1(c2ccccc2)OC(C(=O)O)=CC1=O (configuration not stated),inactive,–
O=c1[nH]c2cc(C(F)(F)F)c(N3CCOCC3)cc2n(CP(=O)(O)O)c1=O,inactive,–
CCCCCCCCCCC(CO)CCCCCCCC (configuration not stated),–,-0.744% (inactive)
CCS(=O)(=O)CCn1c([N+](=O)[O-])cnc1C,–,-3.48% (inactive)
COc1ccccc1OC(=O)Oc1ccccc1OC,–,-0.417% (inactive)
NS(=O)(=O)c1ccc(C(=O)O)cc1,–,3.94% (inactive)
CN[C@@H]1[C@@H](O)[C@@H](O[C@@H]2[C@H](O)[C@H](O[C@H]3OC(CN)=CC[C@H]3N)[C@@H](N)C[C@H]2N)OCC1(C)O (some centres not stated),–,-0.839% (inactive)
O=C(c1ccccc1)C(O)c1ccccc1 (configuration not stated),–,-3.72% (inactive)
CCN(CC)CC1CCCCN1CC(=O)N1c2ccccc2C(=O)Nc2cccnc21 (configuration not stated),–,0.0282% (inactive)
NS(=O)(=O)c1ccc(NC(=O)CCC(=O)O)cc1,–,4.14% (inactive)
O=C(O)Cc1ccc(CCNS(=O)(=O)c2ccc(Cl)cc2)cc1,–,-0.329% (inactive)
COC(=O)c1cccnc1,–,-2.98% (inactive)
O=C1c2cccc(O)c2C(=O)c2c(O)cccc21,–,-2.23% (inactive)
COc1ccc(-c2cc(=O)c3c(O)cc(O[C@@H]4O[C@H](CO[C@@H]5O[C@@H](C)[C@H](O)[C@@H](O)[C@H]5O)[C@@H](O)[C@H](O)[C@H]4O)cc3o2)cc1O,–,-8.67% (inactive)
CC(=O)N1C[C@H](O)C[C@H]1C(=O)O,–,1.65% (inactive)
N[C@@H](Cc1ccc(O)cc1)C(=O)O,–,5.3% [at 6.83 µM] (inactive)
Cc1c(C(=O)NCCO)[n+](=O)c2ccccc2n1[O-],–,-5.63% (inactive)
CCOC(=O)c1cccnc1,–,1.67% (inactive)
